Compound activity deposited in PubChem BioAssay by National Center for Advancing Translational Sciences (NCATS).
Giardia kill = Small Molecules that selectively kill Giardia lamblia: qHTS. Giardia lamblia trophozoite viability. activity change, % at 7.66 µM, hits read low. actives 0.15% (n = 340,000); in the data active = activity change below about -80%; inconclusive = between about -30% and that limit;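 note: parasites exposed to compound for two days anaerobically before the ATP read; % is set by controls: 0 for no effect and ±100 for the full control effect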
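Anaerobic 48 hrs incubation at 37 deg C of 100 trophozoites/well with test compounds; ATPLite 1-Step luminescence, 15-30 min RT, reports cellular ATP as viability.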
SW480 rerep = A quantitative high throughput screen for small molecules that induce DNA re-replication in SW480 colon adenocarcinoma cells. actives 1.8% (n = 340,000). AID 624297, 2012. SW480 DNA re-replication, Hoechst DNA content imaging, 48 h. Potency, µM (series often up to 46.1 µM), for inactives: at the highest dose re-replication activation, usual class: activators; note: potency is the fitted concentration of half-maximal effect; % of control where 0% means no effect; nearly all actives have a fitted effect of over 55% in size
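Per well, 250 cells were exposed to pinned compound for 48 hr. Nuclear DNA was visualised with Hoechst (40 min, 37 C) and total object intensity recorded by fluorescence scanning.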
uPA generation = qHTS for Inhibitors of Cell Surface uPA Generation. AID 540303, 2011. Potency, µM (top dose mostly 38.3 µM), without a hit: top-dose activity change, negative = inhibition, actives largely listed as inhibitors. actives 0.31% (n = 330,000). cell surface uPA generation assay, qHTS; active = well fitted inhibition curve with a large enough effect; inconclusive = small, poorly fitted or top-dose-only effect; inactive = no such curve, though single readings can be large or run the other way; tested in mouse RAW 264.7 cells; note: potency is the fitted concentration of half-maximal effect; % is set by controls: 0 for no effect and ±100 for the full control effect; nearly all actives have a fitted effect of over 55% in size
MCF10A rerep = A quantitative high throughput screen for small molecules that induce DNA re-replication in MCF 10a normal breast cells | MCF 10A DNA re-replication, Hoechst nuclear intensity, 48 h | Potency, µM (titrated, usually from 46.1 µM), without a hit: at the highest dose activity, positive = re-replication, most hits filed as activators | actives 2.9% (n = 350,000); note: potency is the fitted concentration of half-maximal effect; % of control where 0% means no effect; nearly all actives have a fitted effect of over 50% in size
An asterisk follows results filed as active; ? = inconclusive; . = no result given. A selection: hits, their analogues and other compounds. The true share with any hit is near 4.3%. Unless noted, calls come from the whole dose curve; as a rule, active = well fitted activation curve with a large enough effect; inconclusive = small, poorly fitted or top-dose-only effect; inactive = no such curve, though single readings can be large or run the other way.

SMILES	Giardia kill	SW480 rerep	uPA generation	MCF10A rerep
CCN(CC)P(=O)(Nc1cccc(C(F)(F)F)c1)c1ccc(N(C)C)cc1NC(=O)c1ccco1 (configuration not stated)	6	-1%	?	0.82µM*
COc1ccc(CC(=O)Oc2cc(C)ccc2C)cc1	16	8%	1%	2%
Cc1ccc(COc2ccccc2-c2cc(C(=O)N/N=C/c3cccnc3)[nH]n2)cc1	-2	57%	4%	8.2µM*
Cc1ccc(C)c(C(=O)N(Cc2nc(-c3ccc(Cl)cc3)no2)C(C)C)c1	2	2%	-19%	23µM*
Cc1ccc(-c2cc3nc(-c4ccccc4)cc(N4CCC5(CC4)OCCO5)n3n2)cc1	-23	18µM*	1%	?
COC(=O)C1(C)CCc2cc(OC)ccc2C1=O (configuration not stated)	3	-2%	-16%	11%
Clc1ccc2c(SCC3CO3)c3ccccc3nc2c1 (configuration not stated)	-11	?	-5%	?
O=[N+]([O-])c1ccc(N/N=C/c2c[nH]c3ccccc23)c(S(=O)(=O)Nc2ccc(Cl)cc2)c1	2	21µM*	3%	?
O=C(N/N=C/c1cc([N+](=O)[O-])ccc1O)C(O)(c1ccccc1)c1ccccc1	13	21µM*	2%	?
CCCOc1ccc(Oc2ccc(S(=O)(=O)N3CCN(C)CC3)cn2)cc1	13	-10%	-2%	?
Cc1csc(NC(=O)c2ccccc2[N+](=O)[O-])n1	3	-1%	-1%	-3%
Cn1nc(-c2ccc(Cl)cc2)c2cc(C(=O)NC3CC3)sc21	-21	?	?	6.5µM*
COc1ccccc1C(=O)Nc1ccnn1C1CCN(Cc2ccn[nH]2)CC1	0	-32%	2%	7%
O=C(CCN1C(=O)/C(=C/c2ccccc2Cl)SC1=S)N1CCOCC1	-2	?	?	23µM*
COc1cc(/C=N/Nc2nc(Nc3ccccc3)nc(-n3nc(C)cc3C)n2)cc(OC)c1OC	16	?	-13%	15µM*
O=C(CN1CCCC1)Nc1nc(-c2ccc3c(c2)CCN3C(=O)c2ccccc2F)cs1	17	-27%	-3%	?
COc1cc(/C=C/C(=O)OCC(=O)NCc2ccc(F)cc2)ccc1O	5	8.2µM*	-16%	15µM*
S=c1[nH]cc(Oc2ccc(Cl)cc2Cl)c(=S)[nH]1	-6	?	-2%	16µM*
Cc1cccn2c(=O)c3cc(C#N)c(=N)n(CCCN4CCOCC4)c3nc12	12	4.1µM*	-4%	?
O=C(Nc1cccc(Cl)c1)Nc1nnc(-c2ccncc2)s1	-13	12µM*	1%	5.8µM*
COc1ccc(OC)c(/C=C/C(=O)Nc2cccc(S(=O)(=O)N3CCCC3)c2)c1	11	14%	-17%	23µM*
Cn1c(=O)cc(OCCCC(=O)N2CCN(c3ccccc3)CC2)c2ccccc21	27	-1%	-12%	9.2µM*
CSc1ncccc1C(=O)OCC(=O)NC1CC1	-1	-2%	1%	-2%
C[C@H](CN1c2ccccc2Sc2cccnc21)N(C)C	.	-4%	.	8%
CC(C)(C)OC(=O)N1CC23CC(c4ccc(F)cc4)C(CC2S1(=O)=O)O3 (configuration not stated)	14	.	.	.
SMILES	Giardia kill	SW480 rerep	uPA generation	MCF10A rerep
N#Cc1c(-c2ccc(Cl)cc2)c(-c2ccc(Cl)cc2)nn(CCOC(=O)CCC(=O)O)c1=O	10	?	-8%	1.8µM*
COc1ccccc1NC(=O)C1CCCN(S(=O)(=O)c2ccc3c(c2)CC(C)N3C(C)=O)C1 (configuration not stated)	-8	6%	-2%	9%
Cc1ccc(NC(=O)c2ccc(NCCc3ccccc3)c([N+](=O)[O-])c2)cc1F	-16	4%	-5%	18µM*
CCCN1C(=O)c2ccccc2NC1c1ccc(OC)c(COc2cccc(C)c2C)c1 (configuration not stated)	0	.	.	.
Cc1ccc(S(=O)(=O)Nc2ccc(O)c3ncccc23)cc1	6	19%	7.9µM*	-13%
COc1cc(CN2CCCC(N3CCN(c4ccc(F)cc4)CC3)C2)ccc1F (configuration not stated)	-8	-12%	-13%	3%
CCN(CC)c1ccc(/C=N/Nc2nc(C)cc(C)n2)cc1	6	18µM*	-8%	?
CO/N=C\CC(=O)Nc1ccc(Cl)c(Cl)c1	-11	18µM*	-15%	16µM*
Cc1nn(C)c(C(=O)NC2C3CC4CC(C3)CC2C4)c1Cl (configuration not stated)	-7	23µM*	1%	15%
COc1ccc(N2CCN(C(=O)Cc3ccc(S(=O)(=O)N4CCOCC4)s3)CC2)cc1	0	2%	0%	19%
Clc1ccc(N(CC2CO2)CC2CO2)cc1 (configuration not stated)	-1	?	-10%	?
CCn1cc(C(=O)O)c(=O)c2cc(F)c(N3CCN[C@@H](C)C3)c(F)c21	.	-1%	.	6%
NS(=O)(=O)c1ccc(Oc2ccc(S(N)(=O)=O)cc2)cc1	-11	-4%	4%	-24%
CN(CC(=O)Nc1ccc(F)cc1)C(=O)Cn1cnc2ccc(Cl)cc2c1=O	0	-7%	-1%	-2%
CC(=O)c1ccccc1NC(=O)COc1ccc(N(C)S(=O)(=O)c2ccc(C)c(C)c2)cc1	-2	6%	20%	21µM*
O=C(COC(=O)C1CCC1)NCc1ccccc1	11	-2%	2%	0%
CCOC(=O)C1=C(N)Oc2ccc3ccccc3c2C1c1ccc(O)cc1 (configuration not stated)	-13	1%	3%	18µM*
NS(=O)(=O)c1ccc(CNC(=O)C(c2ccccc2)c2ccccc2)cc1	20	-116%	2%	-4%
CC(C)=CCC/C(C)=C/CC/C(C)=C/CC/C=C(\C)CC/C=C(\C)CCC=C(C)C	.	-1%	.	-2%
COc1cccc(C(=O)Nc2ccc(NC(=O)c3cc4ccccc4o3)c(OC)c2)c1	-7	?	6%	10µM*
CCn1c(=O)c(C(=O)Nc2nc3ccccc3[nH]2)c(O)c2ccccc21	-17	?	-5%	9.2µM*
CC1CN(c2nc3ccccc3cc2-c2ccccc2)CC(C)O1 (configuration not stated)	6	-1%	0%	21µM*
Cc1ccc(S(=O)(=O)c2cn(C)c3cc(N4CCN(C)CC4)c(F)cc3c2=O)c(C)c1	-17	1.6µM*	?	-2%
